In the library only some 18% were active in any assay of this set; here they are far more common.
Six1-Eya2 blk: blocks human Six1 binding to Eya2; activity change, % (concentration not given with the values); hit rate 0.56% among 360,000; AlphaScreen GST-Six1/His-Eya2 binding, biochemical; stronger effect = lower value; AID 651725; Q15475+O00167; in the data active = activity change below about -65%; inconclusive = mostly about -30% to -63%
Target sequence (O00167 whole entry, looked up): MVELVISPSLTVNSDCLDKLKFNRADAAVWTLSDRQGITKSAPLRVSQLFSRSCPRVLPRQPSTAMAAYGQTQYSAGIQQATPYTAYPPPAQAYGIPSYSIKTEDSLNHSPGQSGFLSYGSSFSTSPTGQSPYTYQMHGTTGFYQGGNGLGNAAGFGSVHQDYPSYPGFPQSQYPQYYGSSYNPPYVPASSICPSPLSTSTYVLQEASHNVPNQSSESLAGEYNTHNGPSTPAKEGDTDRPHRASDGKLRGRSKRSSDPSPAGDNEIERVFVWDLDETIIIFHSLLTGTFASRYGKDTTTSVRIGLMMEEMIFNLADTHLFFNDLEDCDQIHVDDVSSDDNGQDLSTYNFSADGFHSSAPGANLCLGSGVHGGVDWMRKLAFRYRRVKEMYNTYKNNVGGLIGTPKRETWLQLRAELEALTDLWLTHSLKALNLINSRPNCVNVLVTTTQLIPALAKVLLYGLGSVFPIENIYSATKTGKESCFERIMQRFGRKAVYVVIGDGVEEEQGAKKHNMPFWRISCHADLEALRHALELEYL
Target sequence (Q15475 whole entry, looked up): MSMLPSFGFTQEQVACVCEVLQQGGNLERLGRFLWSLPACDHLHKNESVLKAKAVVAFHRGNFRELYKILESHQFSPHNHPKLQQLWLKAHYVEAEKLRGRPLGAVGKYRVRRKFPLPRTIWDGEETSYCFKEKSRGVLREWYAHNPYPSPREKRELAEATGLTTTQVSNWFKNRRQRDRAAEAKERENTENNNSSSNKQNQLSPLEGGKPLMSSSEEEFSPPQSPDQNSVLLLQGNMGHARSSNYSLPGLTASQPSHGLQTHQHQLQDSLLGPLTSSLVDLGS
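Homogeneous AlphaScreen proximity assay pairing GST-Six1 with His-tagged Eya2 (added as 5X mix: 250 nM and 500 nM) in 50 mM Tris pH 8.0, 300 mM NaCl, 1 mM TCEP. Glutathione donor and nickel acceptor beads; 1 h, 37 °C, dark.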
TDP1 cell CPT: DT40-hTDP1 cell growth loss with CPT | hit rate 12% among 420,000 | chicken DT40 Tdp1-/-;hTDP1 cells + 20 nM CPT, ATP luminescence, 48 h | AID 686979 | Potency, µM (doses to about 46.2 µM), without a hit: at the top dose activity change, negative = growth inhibition, most hits filed as inhibitors; note: potency is the fitted concentration of half-maximal effect; nearly all actives have a fitted effect of over 55% in size
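Chicken DT40 Tdp1-/- cells stably complemented with human TDP1 were seeded at 400 cells/well in medium containing 20 nM camptothecin, exposed to pin-transferred compounds, and grown at 37 °C for at least 48 hr. Viability was read as ATP luminescence.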
TDP1 block: blocks human tyrosyl-DNA phosphodiesterase 1; Q9NUW8; recombinant TDP1, AlphaScreen DNA substrate cleavage; Potency, µM (doses to about 130 µM), for inactives: top-dose activity change, negative = inhibition, actives largely listed as inhibitors; hit rate 0.28% among 350,000; AID 485290; note: potency is the fitted concentration of half-maximal effect; nearly all actives have a fitted effect of over 40% in size
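Here, a 5' biotin and 3' phosphotyrosine-FITC DNA oligonucleotide reports Tdp1 activity: intact substrate bridges AlphaScreen beads, while cleavage leaves a 3' phosphate and drops signal. All incubations at room temperature.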
CtBP-E1A blk: blocks the CtBP interaction with E1A | AlphaScreen GST-E1A/His-CtBP binding, 1536-well; stronger effect = lower value | activity change, % (no concentration beside the values) | hit rate 0.49% among 340,000; in the data active = activity change below about -65%; inconclusive = mostly about -30% to -63%
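Protein mix (5X: 125 nM each GST-E1A, His-CtBP) was incubated with pinned compound 2 h at 37 deg C in dark, in 50 mM Tris pH 8.0 buffer with 300 mM NaCl. Glutathione donor and nickel acceptor beads followed; AlphaScreen signal read after 1 h.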
TDP1 cell noCPT: qHTS for Inhibitors of human tyrosyl-DNA phosphodiesterase 1 (TDP1): qHTS in cells in absence of CPT | DT40 Tdp1-/- hTDP1 cells, no CPT, ATP luminescence, 48 h | Potency, µM (doses to about 46.2 µM), without a hit: at the top dose activity change, negative = growth inhibition, usual class: inhibitors | hit rate 15% among 420,000 | AID 686978, 2013; note: potency is the fitted concentration of half-maximal effect; nearly all actives have a fitted effect of over 55% in size
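Growth of hTDP1-complemented DT40 Tdp1-knockout cells is measured by ATP luminescence after at least 48 hr compound exposure at 37 °C, with DMSO substituting for the 20 nM CPT used in the parallel screen.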
IL1B secr inh: blocks inflammasome-driven IL-1 beta release; hit rate 4.7% among 360,000; activity change, % at 57.5 µM; THP-1 LPS/ATP IL-1B secretion, AlphaLISA, 16 h; stronger effect = lower value; in the data active = activity change below about -50%; inconclusive = mostly about -30% to -49%
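THP-1 cells pretreated 1 hr with compounds (up to 57.5 uM final), then stimulated with LPS (250 ng/mL final) plus ATP (1.25 mM final); secreted IL-1B measured by AlphaLISA after 16 hr, decreased signal indicating inhibition.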
* marks the source's active call; other numbers are inactive results; ? = inconclusive; . = not tested or not shown; [ ] = another dose, or the depositor's remark. Unless noted, calls come from the whole dose curve; as a rule, active = well fitted curve in the direction sought with a large enough effect; inconclusive = small, poorly fitted or top-dose-only effect, or another doubt; inactive = no such curve, though single readings can be large; an effect the other way counts as inactive or inconclusive. % is set by controls: 0 for no effect and ±100 for the full control effect.

SMILES	Six1-Eya2 blk	TDP1 cell CPT	TDP1 block	CtBP-E1A blk	TDP1 cell noCPT	IL1B secr inh
Cc1cccc(C)c1NC(=O)CN1CCN(C(=O)CCC(=O)N2CCC(c3ccccc3)=N2)CC1	-0.3	11.9%	.	4.4	-2.9%	2.0
Cc1ccc(-c2nnc(Nc3cccc(Br)c3)c3ccccc23)cc1S(=O)(=O)N1CCN(C)CC1	.	13µM*	2.8%	.	18.4µM*	.
COC(=O)c1c(-c2ccccc2)csc1N1C(=O)Nc2ccccc2N1O	-4.2	-9.5%	0.0%	-10.4	28.5%	-4.9
COc1ccccc1C(=O)N/C(=C\c1cn(S(=O)(=O)N(C)C)c2ccccc12)C(=O)N1CCN(C)CC1	-2.8	25.9µM*	.	-5.1	?	?
Cc1ccc(C)c(NC(=O)NC2CCCCCCC2)c1	3.5	20.7%	4.7%[56.1 µM]	-2.7	4.4%	6.8
CCCC(C(=O)NCCC(C)C)N(Cc1ccccc1Cl)C(=O)c1snc(C(N)=O)c1N (configuration not stated)	9.5	?	-1.1%	.	?	15.2
CSc1nc(NC2CCCC2)c([N+](=O)[O-])c(NC2CCCC2)n1	.	2.8%	11.5%	.	-5.3%	.
COc1ccc(N(CC(=O)NCCSc2ccc(C)cc2)S(=O)(=O)c2ccccc2)c(OC)c1	4.5	?	2.3%	34.8	?	-9.3
O=C(NC(=S)Nc1cccc(CO)c1)c1ccc(-c2ccccc2)cc1	-19.9	23.1µM*	2.4%	-20.2	13µM*	-10.1
N#C/C(=C\c1cccc([N+](=O)[O-])c1)C(=O)NCC1CCCO1 (configuration not stated)	5.7	-12.8%	0.0%	-0.8	22.5%	-5.8
COc1ccc(-c2c(-c3ccccc3OC)sc3ccccc23)cc1C=O	7.8	?	-17.4%	11.2	18.4µM*	20.2
CCn1c(SCC(=O)NCc2ccccc2)nc2nc3c(cc2c1=O)CCCC3	-3.0	3.6%	0.0%	4.1	?	-12.9
C=CCn1c(=O)c2ccc(C(=O)NCc3ccccc3)cc2n(Cc2cccc(Cl)c2)c1=O	10.2	?	-2.6%	0.0	13µM*	-12.9
COc1cc(NC(=O)COc2cc(O)c3c(c2)OC(C)(C)CC3=O)cc(OC)c1	-9.0	16.4µM*	.	-8.3	13µM*	-4.8
O=C(Nc1nnc(COc2ccc(Cl)cc2)s1)C1CCCO1 (configuration not stated)	7.0	?	5.3%	2.7	?	-14.8
O=C(NCc1ccccc1)C1Cc2c(-c3ccc(Cl)cc3)ccnc2O1 (configuration not stated)	0.0	0.651µM*	.	-0.9	0.82µM*	53.5
FC(F)(F)c1cc(CN2CC[C@@]3(CCCNC3)C2)cc(C(F)(F)F)c1	.	?	.	.	14.6µM*	.
O=C(c1ccco1)N1CCN(C2CC(=O)N(c3ccc4c(c3)OCO4)C2=O)CC1 (configuration not stated)	-0.2	-13.9%	0.0%	-3.1	-4.3%	5.9
CCOc1ccc(NC(=O)CC2C(=O)NCCN2C(=O)c2ccc(Cl)cc2)cc1 (configuration not stated)	2.8	-7.7%	6.0%	-1.5	-13.4%	-7.6
COC(=O)[C@@]1(Cc2ccccc2)[C@@H]2[C@@H](CC(=O)[C@H]2CC(=O)C(=O)N(C)C)CN1C(=O)c1ccccc1	.	.	9.9%	.	.	.
Cc1ccc(CCNC(=O)c2ccc(Cn3c(=O)c4cccn4c4cccnc43)cc2)cc1	.	?	-5.1%	.	?	.
O=C1Cc2cc(S(=O)(=O)NCc3ccccc3Cl)cc3c2N1CCC3	-4.3	-29.6%	5.5%	-0.4	-17.6%	20.6
CC(C1CC1)N(C(=O)c1ccccc1[N+](=O)[O-])c1ccccc1 (configuration not stated)	-0.1	20.6µM*	2.9%	-17.9	8.2µM*	-14.1
COc1ccc(CNC(=O)CSc2ncc3c(n2)-c2cc(Cl)ccc2N(Cc2ccccc2)S3(=O)=O)cc1	.	2.5%	2.6%	.	-16.8%	.
CN(C)CCNC(=O)c1onc(CSc2ccncc2)c1C(=O)NCCN(C)C	0.6	5.0%	.	0.1	-2.2%	-3.9
SMILES	Six1-Eya2 blk	TDP1 cell CPT	TDP1 block	CtBP-E1A blk	TDP1 cell noCPT	IL1B secr inh
C#CCOCCOCCOCCNc1nc(N2CCN(C(=O)CCCCCCCCCCNC(=O)Cn3cc(C[C@@H](C)O)nn3)CC2)nc(N2CCN(C(=O)CCCCCCCCCCNC(=O)[C@@H]([C@H](C)O)n3cc(C)nn3)CC2)n1	1.9	7.31µM*	-0.1%	-0.7	7.31µM*	8.3
Cc1ccc(C)n1-c1ccc(C(=O)Nc2ccccc2)cc1	18.0	?	5.1%	.	25.9µM*	-64.6*
Cc1cccc(-c2nc(SCCCOc3ccc(Cl)c(C)c3)n3[nH]c(=O)cc3n2)c1	.	?	2.6%	.	?	.
COc1c2c(cc3c1C(CC(=O)c1c(O)c(OC)c4occc4c1OC)[N+](C)(C)CC3)OCO2 (configuration not stated)	.	1.6%[9.04 µM]	7.5%	.	-21.3%[9.04 µM]	.
CCCc1nnc(NC(=O)CCC(=O)N2CCC(Cc3ccccc3)CC2)s1	4.3	25.9µM*	3.2%	.	20.6µM*	17.3
Cc1ccc(-n2nc(CN3CCOCC3)c(-c3ccccc3)c2N)cc1Cl	-8.7	29.1µM*	0.6%	-11.2	20.6µM*	-2.5
CCOC(=O)CCNc1n[nH]c(=O)[nH]c1=O	8.0	-1.2%	2.2%	5.9	0.5%	1.1
COc1cc(NC(=O)c2ccc([N+](=O)[O-])o2)ccc1NC(=O)c1ccco1	-1.2	0.651µM*	-20.2%	.	0.92µM*	-26.7
CCCCN1C(=O)CN(C2CCCCCC2)C(=O)C1c1ccc(OCCC)c(OC)c1 (configuration not stated)	.	11.6µM*	5.2%	.	?	.
Cn1nnnc1SCCNCc1ccccc1OCc1ccccc1Cl	-0.5	?	0.0%	4.6	13µM*	-50.4*
NS(=O)(=O)c1ccc(CCN2C(=O)/C(=C\c3ccc(Cl)cc3)SC2=S)cc1	7.1	6.51µM*	1.8%	12.0	6.51µM*	-84.9*
CC1=CC(=O)N(c2cccc3c(N4C(=O)C=C(C)C4=O)cccc23)C1=O	0.0	1.84µM*	.	-22.7	2.91µM*	-80.7*
Cc1ccc(C2=NN(C(=O)CCl)C(c3cccs3)C2)o1 (configuration not stated)	2.8	2.06µM*	5.5%	13.2	2.59µM*	-102.0*
COc1ccc(C(=O)NC(=O)COC(=O)CCS(=O)(=O)c2ccc(C)cc2)cc1	-0.8	-4.6%	-0.8%	-0.4	6.2%	4.4
Cc1ccc(CC#N)c(-c2c(CC#N)ccc(C)c2C)c1C	6.7	?	.	1.2	23.1µM*	21.3
CCOc1ccc(NC(=O)CN(C)C(=O)c2ccccc2OCc2cccc(C)c2)cc1OCC	-19.7	?	-1.5%	-7.6	?	-27.8
